This note sets out measurements from PubChem BioAssay.

SMILES strings stand for the structures. Inconclusive results are not listed. Calls of active or inactive are those of the source. Unless noted, the limit is not given here; nearly all actives have AC50 up to about 26 µM.

For orientation: AC50 means the concentration giving half of the maximal activity seen. For orientation: IC50 means the concentration at which inhibition is half-maximal. Broadly, the viability is a read-out of living cells in per cent, often relative to untreated cells.

Experiment [1] in a line: growth inhibition of DIPG glioma cells, dose response, cell-based, SU-DIPG-XVII, MIPE5.0, CellTiter-Glo, qHTS (AID 1347060).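 As to AC50: cells exposed to compound for 48 hours before viability readout.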 The following applies: SU-DIPG-XVII viability, CellTiter-Glo ATP luminescence.
Experiment [2] in a line: JHH-DIPG-1 glioma cell viability, MIPE5.0 library, CellTiter-Glo luminescence, qHTS (AID 1347067).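 Also: cells exposed to compound for 48 hours before readout.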 The following applies: JHH-DIPG-1 glioma viability, CellTiter-Glo ATP luminescence. In general terms: ATP-based viability assays read luminescence as a measure of living cells.
A short description of experiment [3]: SU-DIPG-XXV glioma cell viability, MIPE5.0 library, qHTS (AID 1347068; cut-off not given, nearly all actives have IC50 up to about 30 µM;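 as to IC50: cells exposed to compound for 48 hours before viability readout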). In general terms: qHTS replaces the single test concentration by a dilution series.
The nature of experiment [4]: sensitizers of A549 cells to miR-34 induction, primary screen, imaging, A549 dox-inducible miR-34, nuclei and caspase counts (AID 1347080;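 active = compounds whose cell count with miR-34 switched on is under 0.7 times the count with it off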). The following applies: A549 miR-34 inducible, Hoechst nuclei count, 48 h.
Experiment [5] in a line: survival rescue of mitochondrial mutant cells in low glucose, primary screen, MELAS cybrids, Rieske KO mouse fibroblasts, CellTiter-Glo (AID 1508586;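 active = mean z-score across replicates of 1.96 or higher in either the MELAS or the Rieske mutant cell line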;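 also: z relative to plate mean and SD of compound and empty wells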).
A short description of experiment [6]: ovarian cancer cell viability with rucaparib, profiling panel, oncology-focused library, rucaparib conditional (AID 1508598;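 active = normalized viability below 100% at a tested concentration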). The following applies: patient-derived ovarian cancer cells, CellTiter-Glo viability, 144 h, stronger effect = lower value.

For `CC(C)(c1ccc(OCC(O)CO)cc1)c1ccc(OCC(O)CCl)cc1` (stereo not given), the result in experiment [1], in experiment [2] and in experiment [3] was inactive.

Regarding `CNc1ncc2cc(-c3cc(NC(=O)NCCC(C)(C)C)c(F)cc3C)c(C)nc2n1`, the molecule was classed as inactive in experiment [1] and in experiment [3].

In the case of `CCCOc1ccc(CCc2nc3cc(-c4c(C)noc4C)ccc3n2CCN2CCOCC2)cc1`, the call in experiment [1] and in experiment [3] was inactive. In experiment [2], the AC50 is 20.9 µM (active).

As to `C[C@H]1C[C@@H](n2c(Nc3ccc(OC(F)(F)F)cc3)nc3cc(CCC(=O)O)ccc32)CC(C)(C)C1`, in experiment [1], the AC50 is 23.5 µM (active). The molecule was called inactive in experiment [3].

Take `COCCOC(=O)N1CCN(S(=O)(=O)c2cc(F)c(Oc3ccc(Cl)cc3)c(F)c2)C(C(=O)NO)C1` (stereo not given): the molecule was called inactive in experiment [1]. Besides, in experiment [2], the AC50 is 16.6 µM (active). In addition, the IC50 in experiment [3] is 20.9 µM (active).

On to `CN1C[C@@H]2c3ccccc3Oc3ccc(Cl)cc3[C@H]2C1`, for which the result in experiment [1], in experiment [2] and in experiment [3] was inactive. The fold change in experiment [4] (stronger effect = lower value, cell number ratio, induced over uninduced) was 0.885 (inactive); in experiment [4] (measured here: relative caspase fold change +Dox/-Dox), 1.23. Further, the cell count in experiment [4] (measured here: total cells with miR-34 induction, stronger effect = lower value) was 6350; in experiment [4] (measured here: total cells without miR-34 induction), 7170. Further, the z-score in experiment [5] (MELAS cybrid survival, CellTiter-Glo 48 h, stronger effect = higher value) was -0.348 (inactive); in experiment [5] (Rieske KO mouse fibroblast survival, CellTiter-Glo 72 h), 0.514.

For the molecule `COc1cccc(Nc2ncnn3ccc(CN4CC[C@@H](N)[C@H](O)C4)c23)c1`, the AC50 in experiment [1] was 14.8 µM (active). Besides, the result in experiment [2] and in experiment [3] was inactive.

In the case of `O=C(/C=C/c1ccc(Cl)cc1)N1CCC2(CC1)CN(Cc1ccc(Cl)c(Cl)c1)C(=O)O2`, the concentration at half-maximal activity (AC50) in experiment [1] is 18.6 µM (active). In experiment [3], the molecule was called inactive.

As for `N#Cc1cccnc1N1CCN(C(=O)c2cccc(Cc3n[nH]c(=O)c4ccccc34)c2)CC1`, the AC50 in experiment [1] is 0.059 µM (active). Besides, in experiment [3], the molecule was classed as inactive.

With `COC(=O)C1=C(C)NC(c2ncc(F)cc2F)=N[C@@H]1c1ccc(F)cc1Cl`, the outcome in experiment [1] and in experiment [3] was inactive.

Regarding `CCn1c(N)c(C(=O)NC)c(=O)c2ccc(C#CC(C)(O)COC)nc21` (stereo not given), the AC50 in experiment [1] is 20.9 µM (active). Besides, the molecule was called inactive in experiment [2] and in experiment [3].

Regarding `CC(=O)C1CCC2C3CCC4=CC(=O)CCC4(C)C3CCC12C` (stereo not given), the molecule was classed as inactive in experiment [1], in experiment [2] and in experiment [3].

Take `CC#C[C@@H](CC(=O)O)c1ccc(OCc2cccc(-c3ccc(C(F)(F)F)cc3)c2)cc1`: the call in experiment [1], in experiment [2] and in experiment [3] was inactive.

Turning to `C=C1CCC[C@]2(C)C=C3OC(=O)C(C)=C3C[C@@H]12`, the molecule was classed as inactive in experiment [1], in experiment [2] and in experiment [3].

For the molecule `CC[C@H](C)[C@@H]([C@@H](CC(=O)N1CCC[C@H]1[C@H](OC)[C@@H](C)C(=O)N[C@@H](Cc1ccccc1)c1nccs1)OC)N(C)C(=O)[C@@H](NC(=O)[C@H](C(C)C)N(C)C)C(C)C`, the molecule was called inactive in experiment [1]. Also, the IC50 in experiment [3] was 0.00417 µM (active).

Take `NC(=O)c1cc(F)cc2c1C(=O)N(C1CCN(C3CCC(F)(F)CC3)CC1)C2`: the outcome in experiment [1], in experiment [2] and in experiment [3] was inactive.

Take `C[C@@H](O)[C@@H](C)Oc1nc(Nc2ccc(S(=N)(=O)C3CC3)cc2)ncc1C(F)(F)F` (stereo not given in full): the AC50 in experiment [1] was 20.9 µM (active). For the same molecule, the result in experiment [3] was inactive.

On to `Cc1onc(-c2ccc(F)cc2)c1COc1ccc(C(=O)N2CCS(=O)(=O)CC2)cn1`, for which the molecule was called inactive in experiment [1], in experiment [2] and in experiment [3].

For the molecule `CN1C(=O)N(c2cc(Cl)cc(Cl)c2)C(=O)[C@]12CN(Cc1cc(C(=O)O)cs1)C[C@H]2c1ccc(C#N)cc1`, the call in experiment [1] and in experiment [3] was inactive.

In the case of `O=C(NO)C1(CS(=O)(=O)c2ccc(Oc3ccc(Cl)cc3)cc2)CCOCC1`, the outcome in experiment [1] and in experiment [3] was inactive. In addition, the AC50 in experiment [2] is 3.72 µM (active).

As for `CN(C)CCN1C(=O)c2cccc3cc(NC(N)=O)cc(c23)C1=O`, the AC50 in experiment [1] is 18.6 µM (active). The call in experiment [3] was inactive.

As to `CSc1ccc(C(=O)/C=C/c2cc(C)c(OC(C)(C)C(=O)O)c(C)c2)cc1`, the molecule was classed as inactive in experiment [1] and in experiment [3].

Regarding `Cc1cc(CS(=O)(=O)c2ccccc2)cc(OCc2ccc(CN3CCC[C@@H]3CO)cc2)c1`, in experiment [1], the AC50 was 26.3 µM (active). The molecule was called inactive in experiment [2] and in experiment [3]. Moreover, the viability in experiment [6] (at 0.000305 µM, OCI-C5x cells, with rucaparib 10 µM, 100% = cells with rucaparib alone) was 111% (inactive); in experiment [6] (at 0.000305 µM, OCI-C5x cells, without rucaparib), 109% (inactive); in experiment [6] (at 0.000305 µM, OCI-P5x cells, with rucaparib 20 µM, 100% = cells with rucaparib alone), 97% (active); in experiment [6] (at 0.000305 µM, OCI-P5x cells, without rucaparib), 106% (inactive); in experiment [6] (at 0.00122 µM, OCI-C5x cells, with rucaparib 10 µM, 100% = cells with rucaparib alone), 113% (inactive); in experiment [6] (at 0.00122 µM, OCI-C5x cells, without rucaparib) it was 120% (inactive). Moreover, the viability is 103% (inactive) in experiment [6] (at 0.00122 µM, OCI-P5x cells, with rucaparib 20 µM, 100% = cells with rucaparib alone); 108% (inactive) in experiment [6] (at 0.00122 µM, OCI-P5x cells, without rucaparib); 111% (inactive) in experiment [6] (at 0.00488 µM, OCI-C5x cells, with rucaparib 10 µM, 100% = cells with rucaparib alone); 127% (inactive) in experiment [6] (at 0.00488 µM, OCI-C5x cells, without rucaparib); 99.4% (active) in experiment [6] (at 0.00488 µM, OCI-P5x cells, with rucaparib 20 µM, 100% = cells with rucaparib alone); 107% (inactive) in experiment [6] (at 0.00488 µM, OCI-P5x cells, without rucaparib). Also, the viability was 116% (inactive) in experiment [6] (at 0.0195 µM, OCI-C5x cells, with rucaparib 10 µM, 100% = cells with rucaparib alone); 116% (inactive) in experiment [6] (at 0.0195 µM, OCI-C5x cells, without rucaparib); 107% (inactive) in experiment [6] (at 0.0195 µM, OCI-P5x cells, with rucaparib 20 µM, 100% = cells with rucaparib alone); 103% (inactive) in experiment [6] (at 0.0195 µM, OCI-P5x cells, without rucaparib); 123% (inactive) in experiment [6] (at 0.0781 µM, OCI-C5x cells, with rucaparib 10 µM, 100% = cells with rucaparib alone); 125% (inactive) in experiment [6] (at 0.0781 µM, OCI-C5x cells, without rucaparib). The viability in experiment [6] (at 0.0781 µM, OCI-P5x cells, with rucaparib 20 µM, 100% = cells with rucaparib alone) was 99.2% (active); in experiment [6] (at 0.0781 µM, OCI-P5x cells, without rucaparib), 108% (inactive); in experiment [6] (at 0.313 µM, OCI-C5x cells, with rucaparib 10 µM, 100% = cells with rucaparib alone), 116% (inactive); in experiment [6] (at 0.313 µM, OCI-C5x cells, without rucaparib) it was 111% (inactive); in experiment [6] (at 0.313 µM, OCI-P5x cells, with rucaparib 20 µM, 100% = cells with rucaparib alone) it was 106% (inactive); in experiment [6] (at 0.313 µM, OCI-P5x cells, without rucaparib), 109% (inactive). Also, the viability in experiment [6] (at 1.25 µM, OCI-C5x cells, with rucaparib 10 µM, 100% = cells with rucaparib alone) was 117% (inactive); in experiment [6] (at 1.25 µM, OCI-C5x cells, without rucaparib) it was 123% (inactive); in experiment [6] (at 1.25 µM, OCI-P5x cells, with rucaparib 20 µM, 100% = cells with rucaparib alone), 99.2% (active); in experiment [6] (at 1.25 µM, OCI-P5x cells, without rucaparib), 105% (inactive); in experiment [6] (at 5 µM, OCI-C5x cells, with rucaparib 10 µM, 100% = cells with rucaparib alone), 127% (inactive); in experiment [6] (at 5 µM, OCI-C5x cells, without rucaparib), 122% (inactive). Besides, the viability in experiment [6] (at 5 µM, OCI-P5x cells, with rucaparib 20 µM, 100% = cells with rucaparib alone) is 95.9% (active); in experiment [6] (at 5 µM, OCI-P5x cells, without rucaparib) it was 99.8% (active).

As to `CC(C)NCCCn1c(Sc2cc(Cl)cc(Cl)c2)nc2c(N)ncnc21`, the outcome in experiment [1], in experiment [2] and in experiment [3] was inactive.
